The values below come from PubChem BioAssay (Tox21).

Inconclusive results are not listed. Active and inactive are the calls of the source. Unless noted, the call rests on the fitted dose curve; in most records, active means well fitted curve in the direction sought with a large enough effect in the repeat runs; inconclusive means weak or mixed curves; inactive means no such curve, though single readings can be large; an effect the other way counts as inactive or inconclusive.

Experiment [1] deals with Progesterone receptor (Homo sapiens) (UniProt P06401). Briefly: qHTS assay to identify small molecule agonists of the progesterone receptor (PR) signaling pathway (AID 1346784; calls by dose curve; further: nearly all actives have a fitted effect of over 30% in size). Put shortly:
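PR-UAS-bla HEK 293T cells (beta-lactamase reporter under UAS) in 2% charcoal-stripped FBS, dosed with 23 nL compound after 6 hr, incubated 16hr at 37C. LiveBLAzer B/G FRET substrate added, fluorescence read after 2 hours.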
For orientation: Quantitative high-throughput screening tests each substance at several concentrations.

Experiment [2] has the same target. Description: qHTS assay to identify small molecule antagonists of the progesterone receptor (PR) signaling pathway (AID 1346795; active means well fitted inhibition curve with a large enough effect in the signal ratio in the repeat runs, not every such curve was filed as active; the % refers to the signal ratio; further: potency means the concentration at half of the fitted maximal effect). A digest of the protocol: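 PR-UAS-bla HEK293T cells with beta-lactamase reporter under UAS control, in 2% charcoal-stripped FBS, treated with compounds plus 1 nM promegestone (R5020, final) for 16 hr at 37C. Read-out: FRET beta-lactamase substrate fluorescence after 2 hr at room temperature.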

Experiment [3] is described as follows: qHTS assay to identify small molecule antagonists of the progesterone receptor (PR) signaling pathway - cell viability counter screen (AID 1346798). Further: series mostly up to about 92 µM; nearly all actives have a fitted effect of over 50% in size. A digest of the protocol: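 PR-UAS-bla HEK293T cells, 3,000/well in 2% charcoal-stripped FBS medium, dosed with compounds plus R5020 agonist and incubated 16 h at 37C. Viability then measured in the same wells by CellTiter-Glo luminescence after 30 min at RT.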

A short description of experiment [4]: qHTS assay to identify small molecule agonists of the progesterone receptor (PR) signaling pathway - cell viability counter screen (AID 1346799; calls by dose curve; further: nearly all actives have a fitted effect of over 45% in size). A digest of the protocol:
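Counter screen in the PR-UAS-bla HEK293T wells (2% charcoal-stripped FBS, 16 h compound exposure at 37 C) after the bla read. CellTiter-Glo added, 30 min at room temperature, luminescence read as cell viability.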

Experiment [5] in a line: qHTS assay to identify small molecule antagonists of the TGF-beta/Smad signaling pathway - cell viability counter screen (AID 1346824). Further: nearly all actives have a fitted effect of over 50% in size. A digest of the protocol:
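SBE-bla HEK 293T cells were plated overnight at 37 C, then given compounds in DMSO plus TGF-beta1 (added as 0.25 ng/mL solution) for 5 hr. After the bla read, CellTiter-Glo was added to the same wells and luminescence read after 30 min at room temperature.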

A short description of experiment [6]: qHTS assay to identify small molecule agonists of the TGF-beta/Smad signaling pathway - cell viability counter screen (AID 1346829). Further: top concentration of the series differs between compounds; nearly all actives have a fitted effect of over 45% in size. A digest of the protocol:
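Compound-treated SBE-bla HEK 293T cells (5 hr, 37 C) were assessed for viability with CellTiter-Glo in parallel with the reporter read.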

The nature of experiment [7]: qHTS assay to identify small molecule agonists of the TGF-beta/Smad signaling pathway (AID 1346859; active means well fitted activation curve with a large enough effect in the signal ratio in the repeat runs, not every such curve was filed as active; the % refers to the signal ratio; further: series mostly up to about 77 µM). Put shortly:
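SBE-bla HEK293T cells plated overnight, then compound exposure for 5 h at 37 C. Beta-lactamase reporter read with LiveBLAzer B/G FRET substrate after 2 h at room temperature, fluorescence at 405 nm excitation, 460/530 nm emission.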

Experiment [8] addresses Thyrotropin-releasing hormone receptor (Homo sapiens) (UniProt P34981). Description: qHTS assay to identify small molecule agonists of the thyrotropin-releasing hormone receptor (TRHR) signaling pathway (AID 1346891; calls by dose curve; further: series mostly up to about 58 µM). Put shortly:
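HEK293 cells expressing TRHR plated 18 h at 37 C/5% CO2, calcium dye-loaded 2 h at 37 C, then compound added (agonist mode); kinetic calcium fluorescence read 3 min at 1 s intervals; 15 concentrations in triplicate.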

Experiment [9] can be described thus: Human pregnane X receptor (PXR) small molecule agonists, qHTS cell viability counter screen (AID 1346977). Further: nearly all actives have a fitted effect of over 50% in size. A digest of the protocol:
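PXR-Luc HepG2 cells (2,000/well, 5% charcoal-stripped FBS) preincubated 5 hr, then exposed to compounds 24 hr at 37 C. Viability read in the same wells by CellTiter-Fluor fluorescence, reagent added at 23 hr, 1 hr incubation.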

In experiment [10] the target is Thyrotropin-releasing hormone receptor (Homo sapiens) (UniProt P34981). Briefly: qHTS assay to identify small molecule antagonists of the thyrotropin-releasing hormone receptor (TRHR) signaling pathway (AID 1346877; active means well fitted inhibition curve with a large enough effect in the repeat runs, not every such curve was filed as active; further: series mostly up to about 51 µM). Put shortly:
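Kinetic fluorescence (3 min, 1 s resolution) following stimulation with TRH at 1 nM final; HEK293 cells bearing human TRHR; 5 min compound preincubation at RT; concentration-response over 15 points, triplicates.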

Thyrotropin-releasing hormone receptor (Homo sapiens), sequence (P34981 whole entry, looked up): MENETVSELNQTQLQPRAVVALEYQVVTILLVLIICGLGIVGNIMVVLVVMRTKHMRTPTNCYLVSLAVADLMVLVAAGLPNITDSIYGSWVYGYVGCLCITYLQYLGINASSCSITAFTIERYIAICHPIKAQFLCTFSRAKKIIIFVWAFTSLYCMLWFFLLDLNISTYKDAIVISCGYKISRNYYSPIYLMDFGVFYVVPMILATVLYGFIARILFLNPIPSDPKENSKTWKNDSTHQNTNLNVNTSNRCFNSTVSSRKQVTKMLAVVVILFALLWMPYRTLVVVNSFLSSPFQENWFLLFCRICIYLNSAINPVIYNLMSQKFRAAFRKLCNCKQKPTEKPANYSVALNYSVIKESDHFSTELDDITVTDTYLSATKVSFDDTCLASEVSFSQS
Progesterone receptor (Homo sapiens), sequence (P06401 whole entry, looked up): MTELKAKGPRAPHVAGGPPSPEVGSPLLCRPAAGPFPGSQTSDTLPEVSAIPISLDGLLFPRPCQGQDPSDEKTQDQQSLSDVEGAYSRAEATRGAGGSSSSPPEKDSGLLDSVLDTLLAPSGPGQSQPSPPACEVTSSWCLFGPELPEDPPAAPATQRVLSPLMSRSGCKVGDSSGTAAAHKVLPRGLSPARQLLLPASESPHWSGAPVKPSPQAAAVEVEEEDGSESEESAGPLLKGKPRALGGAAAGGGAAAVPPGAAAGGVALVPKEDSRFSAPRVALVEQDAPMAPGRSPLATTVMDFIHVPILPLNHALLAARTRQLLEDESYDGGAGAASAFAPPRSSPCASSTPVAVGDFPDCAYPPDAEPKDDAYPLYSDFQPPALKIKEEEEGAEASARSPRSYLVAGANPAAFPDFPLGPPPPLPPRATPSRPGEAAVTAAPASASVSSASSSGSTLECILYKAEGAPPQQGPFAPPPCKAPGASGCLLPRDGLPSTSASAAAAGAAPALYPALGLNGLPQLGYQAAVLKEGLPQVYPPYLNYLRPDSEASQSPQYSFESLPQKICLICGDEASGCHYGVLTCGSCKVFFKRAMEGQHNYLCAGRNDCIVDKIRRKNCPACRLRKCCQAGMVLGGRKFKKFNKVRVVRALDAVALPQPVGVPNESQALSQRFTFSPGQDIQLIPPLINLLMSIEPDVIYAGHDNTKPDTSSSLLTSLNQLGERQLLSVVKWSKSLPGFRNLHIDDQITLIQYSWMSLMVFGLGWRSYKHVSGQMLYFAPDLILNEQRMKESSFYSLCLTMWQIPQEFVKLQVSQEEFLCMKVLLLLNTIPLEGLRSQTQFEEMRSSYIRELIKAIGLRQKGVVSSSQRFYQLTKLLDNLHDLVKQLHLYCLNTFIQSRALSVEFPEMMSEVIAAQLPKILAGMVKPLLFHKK

`CNC(=O)Oc1ccc(N(C)C)c(C)c1`: the Potency result in experiment [1], in experiment [2], in experiment [3], in [4], in experiment [5] and in [9] was “inactive” each time. Also, the compound was classed as inactive in experiment [6], in [7] and in [8].

Turning to `COc1ccc(C(=O)N2CCCC2=O)cc1`, the Potency result in [1], in experiment [2], in experiment [3], in experiment [4], in experiment [5] and in [9] was “inactive” in each case. Besides, the compound was classed as inactive in experiment [6], in experiment [7] and in experiment [8].

Turning to `CCCSC(=O)Cl`, the Potency result in experiment [1], in experiment [2], in experiment [3], in experiment [4], in experiment [5] and in experiment [9] was “inactive” each time. Further, the compound was classed as inactive in [6] and in [7].

Take `O=C(O)c1cccc(Cl)c1`: the Potency entry in experiment [1], in [2], in [3], in [4], in [5] and in experiment [9] was “inactive” in each case. Moreover, the call in [6], in experiment [7], in [10] and in experiment [8] was inactive.

Consider `CC1=NNC(=O)N(/N=C/c2cccnc2)C1`, for which the Potency entry in experiment [1], in experiment [2], in [3], in experiment [4], in experiment [5] and in experiment [9] was “inactive” each time. For the same compound, the call in experiment [6], in [7], in experiment [10] and in [8] was inactive.

Consider `OCCSCSCCO`, for which the Potency entry in experiment [1], in [2], in experiment [3], in [4], in experiment [5] and in experiment [9] was “inactive” throughout. Moreover, the outcome in [6], in experiment [7], in experiment [10] and in [8] was inactive.

For the compound `N#CCBr`, the Potency entry in experiment [1], in experiment [2], in [3], in experiment [4], in [5] and in [9] was “inactive” each time. The compound was classed as inactive in experiment [6], in experiment [7] and in experiment [8].

In the case of `CCCCC(=O)Cl`, the Potency result in experiment [1], in experiment [2], in experiment [3], in experiment [4], in [5] and in experiment [9] was “inactive” each time. In addition, the compound was classed as inactive in experiment [6] and in experiment [7].

On to `COC(=O)C1=CCCN(C)C1`, for which the Potency result in [1], in [2], in [3], in experiment [4], in experiment [5] and in experiment [9] was “inactive” each time. Also, the result in [6] and in [7] was inactive.

Consider `CC(Cl)(Cl)[N+](=O)[O-]`, for which the Potency result in experiment [1], in experiment [2], in [3], in [4], in experiment [5] and in [9] was “inactive” each time. Further, the call in [6], in experiment [7] and in experiment [8] was inactive.

For `CCC(Cl)[N+](=O)[O-]` (stereo unspecified), the Potency result in experiment [1], in [2], in [3], in [4], in experiment [5] and in [9] was “inactive” each time. Besides, the result in [6], in experiment [7], in [10] and in [8] was inactive.

Take `C[C@@H]1CN(C2CCC(C#N)(c3ccc(F)cc3)CC2)CC[C@]1(C(=O)O)c1ccccc1` (stereo partly specified): the Potency result in experiment [1], in experiment [2], in experiment [3], in experiment [4], in experiment [5] and in experiment [9] was “inactive” throughout. For the same compound, the compound was classed as inactive in experiment [6] and in experiment [7].

With `CCOP(=O)(N=C1SCCS1)OCC`, the Potency result in [1], in [2], in [3], in experiment [4], in [5] and in experiment [9] was “inactive” throughout. Also, the outcome in experiment [6], in experiment [7], in experiment [10] and in experiment [8] was inactive.

Consider `Cc1cccc(C#N)c1`, for which the Potency entry in experiment [1], in experiment [2], in experiment [3], in experiment [4], in experiment [5] and in [9] was “inactive” in each case. Also, the compound was classed as inactive in [6], in experiment [7], in [10] and in [8].

Consider `CC(=O)C(Cl)Cl`, for which the Potency entry in experiment [1], in experiment [2], in [3], in experiment [4], in experiment [5] and in experiment [9] was “inactive” in each case. The compound was called inactive in [6] and in experiment [7].

In the case of `NC(=O)O`, the Potency entry in experiment [1], in experiment [2], in [3], in experiment [4], in experiment [5] and in [9] was “inactive” throughout. For the same compound, the outcome in experiment [6], in [7], in experiment [10] and in experiment [8] was inactive.

Consider `COc1cc(OC)nc(Sc2cccc(Cl)c2C(=O)O)n1`, for which the Potency result in experiment [1], in experiment [2], in experiment [3], in experiment [4], in experiment [5] and in experiment [9] was “inactive” in each case. In addition, the outcome in experiment [6], in [7], in experiment [10] and in experiment [8] was inactive.

For the compound `C=C(C)[C@@H]1CC=C(C=O)CC1`, the Potency result in experiment [1], in experiment [2], in [3], in experiment [4], in experiment [5] and in experiment [9] was “inactive” in each case. Moreover, the compound was called inactive in [6] and in [7].

As to `CCC1(c2ccccc2)C(=O)NC(=O)NC1=O`, the Potency entry in experiment [1], in experiment [2], in [3], in experiment [4], in experiment [5] and in experiment [9] was “inactive” in each case. In addition, the compound was called inactive in [6], in [7] and in experiment [8].

For the compound `CCS(=O)(=O)CCSP(=O)(OC)OC`, the Potency result in [1], in experiment [2], in [3], in experiment [4], in [5] and in experiment [9] was “inactive” in each case. The call in experiment [6] and in experiment [7] was inactive.

For `Nc1ccccc1Cl`, the Potency result in experiment [1], in experiment [2], in [3], in [4], in experiment [5] and in experiment [9] was “inactive” each time. Further, the result in [6] and in experiment [7] was inactive.

In the case of `OCCBr`, the Potency result in experiment [1], in experiment [2], in [3], in experiment [4], in [5] and in experiment [9] was “inactive” in each case. Moreover, the compound was classed as inactive in [6], in [7] and in experiment [8].

As for `NC1=NC(=O)C(c2ccccc2)O1` (stereo unspecified), the Potency result in experiment [1], in experiment [2], in experiment [3], in experiment [4], in [5] and in experiment [9] was “inactive” in each case. For the same compound, the result in [6], in experiment [7], in [10] and in experiment [8] was inactive.

With `ClCC(Cl)Cl`, the Potency entry in experiment [1], in experiment [2], in experiment [3], in experiment [4], in experiment [5] and in experiment [9] was “inactive” throughout. The compound was classed as inactive in [6] and in experiment [7].

As to `OC(c1ccc(F)cc1)(c1cncnc1)c1ccccc1Cl` (stereo unspecified), the Potency result in experiment [1], in [3], in experiment [4] and in experiment [9] was “inactive” throughout. For the same compound, in experiment [2], the Potency is 48.6 µM (active). In addition, the compound was classed as inactive in experiment [6], in experiment [7], in experiment [10] and in [8].

Take `Clc1ccccc1N1CCNCC1`: the Potency result in experiment [1], in [2], in experiment [3], in [5] and in [9] was “inactive” in each case. In addition, the compound was called inactive in experiment [6], in experiment [7] and in [8].

For the compound `O=C1OC(c2ccc(O)c(S(=O)(=O)O)c2)(c2ccc(O)c(S(=O)(=O)O)c2)c2c(Br)c(Br)c(Br)c(Br)c21`, the Potency result in experiment [1], in [2], in [3], in experiment [4], in [5] and in experiment [9] was “inactive” each time. The call in [6] and in experiment [7] was inactive.
